# PubChem BioAssay (Tox21)
# Inconclusive results are not listed. A call without a number means that no potency is given here. Activity calls are given as the source filed them. Unless noted, calls come from the whole dose curve; as a rule, active = well fitted curve in the direction sought with a large enough effect in the repeat runs; inconclusive = weak or mixed curves; inactive = no such curve, though single readings can be large; an effect the other way counts as inactive or inconclusive.
# Key:
# [1] = qHTS assay to identify small molecule agonists of the peroxisome proliferator-activated receptor delta (PPARd) signaling pathway - cell viability counter screen (AID 743211); note: nearly all actives have a fitted effect of over 55% in size
# Procedure, shortened: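 Multiplexed format: after the 2 h room-temperature LiveBLAzer B/G FRET step, CellTiter-Glo was added to the same wells. Luminescence after 30 min gave cell viability; compound exposure was 17 h at 37C.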
# [2] = qHTS assay to identify small molecule antagonists of the peroxisome proliferator-activated receptor delta (PPARd) signaling pathway - cell viability counter screen (AID 743213); note: nearly all actives have a fitted effect of over 50% in size
# Procedure, shortened: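 HEK293H PPARd UAS-bla cells, 5 h pre-incubation, compound + L165041 300 nM final, 17 h 37 C; B/G FRET substrate 2 h RT; then CellTiter-Glo 30 min RT, luminescence.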
# [3] = qHTS assay to identify small molecule agonists of the farnesoid-X-receptor (FXR) signaling pathway - cell viability counter screen (AID 743218); note: nearly all actives have a fitted effect of over 45% in size
# Procedure, shortened: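 Readout: CellTiter-Glo luminescence, 30 min RT, multiplexed after the FXR-bla FRET reading. HEK 293T FXR-UAS-bla cells received compound 5 h post-plating and were incubated 16 h at 37 C.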
# [4] = qHTS assay to identify small molecule antagonists of the farnesoid-X-receptor (FXR) signaling pathway - cell viability counter screen (AID 743221; active = well fitted cell-killing curve with a large enough effect in the repeat runs, not every such curve was filed as active; note: nearly all actives have a fitted effect of over 50% in size)
# Procedure, shortened: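 CellTiter-Glo, 30 min RT, luminescence; same wells as the LiveBLAzer FRET read. Cells: FXR-UAS-bla HEK 293T. Treatment: compound with chenodeoxycholic acid 50 uM final, 16 h at 37 C.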
# [5] = target: Vitamin D3 receptor (Homo sapiens) (UniProt P11473); experiment: qHTS assay to identify small molecule agonists of the vitamin D receptor (VDR) signaling pathway (AID 743222; calls by dose curve)
# Sequence of Vitamin D3 receptor (Homo sapiens) (P11473 whole entry, looked up): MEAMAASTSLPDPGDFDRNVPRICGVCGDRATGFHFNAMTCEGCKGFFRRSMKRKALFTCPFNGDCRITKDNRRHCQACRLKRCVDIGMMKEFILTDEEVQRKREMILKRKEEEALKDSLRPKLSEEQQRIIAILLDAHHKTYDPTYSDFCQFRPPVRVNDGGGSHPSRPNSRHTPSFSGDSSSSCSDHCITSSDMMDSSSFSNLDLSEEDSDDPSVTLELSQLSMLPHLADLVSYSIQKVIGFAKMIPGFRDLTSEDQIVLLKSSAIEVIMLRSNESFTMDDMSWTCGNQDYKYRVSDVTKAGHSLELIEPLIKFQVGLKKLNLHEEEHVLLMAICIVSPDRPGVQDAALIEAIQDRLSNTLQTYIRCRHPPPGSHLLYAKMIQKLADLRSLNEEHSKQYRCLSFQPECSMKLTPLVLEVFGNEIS
# Procedure, shortened: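 Following 4 h attachment at 37C, VDR-bla cells (2,000 per well) received DMSO-dissolved compounds or controls. After 16 h incubation, LiveBLAzer B/G FRET substrate was added and fluorescence read 2 h later at room temperature.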
# [6] = target: Vitamin D3 receptor (Homo sapiens) (UniProt P11473); experiment: qHTS assay to identify small molecule antagonists of the vitamin D receptor (VDR) signaling pathway (AID 743223; active = well fitted inhibition curve with a large enough effect in the signal ratio in the repeat runs, not every such curve was filed as active; the % refers to the signal ratio)
# Procedure, shortened: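 After VDR-bla cells are plated and left 4 h at 37C, DMSO-dissolved compounds and 3 nM (final) calcitriol agonist are added. Incubation continues 16 h at 37C; FRET beta-lactamase substrate then develops 2 h at room temperature.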
# [7] = qHTS assay to identify small molecule agonists of the vitamin D receptor (VDR) signaling pathway - cell viability counter screen (AID 743224); note: nearly all actives have a fitted effect of over 50% in size; note: potency is the fitted concentration of half-maximal effect
# Procedure, shortened: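 In parallel with the bla FRET readout, cytotoxicity toward VDR-bla cells after 16 h compound exposure was assessed by CellTiter-Glo, with luminescence recorded after a 30 min room-temperature incubation.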
# [8] = qHTS assay to identify small molecule antagonists of the vitamin D receptor (VDR) signaling pathway - cell viability counter screen (AID 743225); note: nearly all actives have a fitted effect of over 50% in size
# Procedure, shortened: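 Cytotoxicity toward the VDR-bla HEK 293T line was scored by ATP-based CellTiter-Glo luminescence, read in the wells already used for the beta-lactamase readout after 16 h compound treatment under 3 nM 1-alpha,25-dihydroxyvitamin D3 stimulation.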
# [9] = qHTS assay to identify small molecule agonists of the NFkB signaling pathway (AID 1159509; active = well fitted curve in the direction sought with a large enough effect in the signal ratio in the repeat runs, not every such curve was filed as active; the % refers to the signal ratio; note: series mostly up to about 61 µM)
# Procedure, shortened: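 Pathway activation was measured in ME-180 cells stably expressing beta-lactamase under NF-kB response element control. Substrate cleavage was read as the 460/530 nm emission shift after 5 hr compound incubation.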
# [10] = qHTS assay to identify small molecule agonists of the NFkB signaling pathway - cell viability counter screen (AID 1159515; calls by dose curve; note: series mostly up to about 61 µM; nearly all actives have a fitted effect of over 55% in size)
# Procedure, shortened: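 Plate 2,000 NFkB-bla ME-180 cells/well; incubate overnight. Add compounds, 5 hr at 37 C. Add FRET substrate, 1.5 hr RT. Add CellTiter-Glo, 30 min RT; read luminescence.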
# [11] = qHTS assay to identify small molecule agonists of the endoplasmic reticulum stress response signaling pathway (AID 1159516; active = well fitted activation curve with a large enough effect in the signal ratio in the repeat runs, not every such curve was filed as active; the % refers to the signal ratio)
# Procedure, shortened: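 Beta-lactamase expression from the ER stress response element in HeLa reporter cells is quantified with the LiveBLAzer B/G FRET substrate, read at 405 nm excitation after 2 hr at room temperature, following 5 hr compound treatment at 37 C.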
# [12] = qHTS assay to identify small molecule agonists of the endoplasmic reticulum stress response signaling pathway - cell viability counter screen (AID 1159517; calls by dose curve)
# Procedure, shortened: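 In parallel with the ESRE reporter read, cytotoxicity was scored by CellTiter-Glo luminescence (30 min, room temperature) on HeLa ESRE-bla cells dosed for 5 hr.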
# [13] = qHTS assay to identify small molecule antagonists of the retinoid-related orphan receptor gamma (ROR-gamma) signaling pathway - cell viability counter screen (AID 1159520); note: nearly all actives have a fitted effect of over 50% in size; note: potency is the fitted concentration of half-maximal effect
# Procedure, shortened: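 Tet-on ROR gamma CHO cells were given compounds for 2 hr, then doxycycline hyclate at 1 uM final, and incubated 16 hr at 37 C. Viability was measured as ATP content by CellTiter-Glo luminescence.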
# [14] = qHTS assay to identify small molecule agonists of the AP-1 signaling pathway - cell viability counter screen (AID 1159525; calls by dose curve; note: nearly all actives have a fitted effect of over 55% in size)
# Procedure, shortened: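 Same-well cytotoxicity counter screen of the Tox21 10K library in ME-180 cells. The readout is ATP-dependent luminescence after 5 h compound treatment. Data are normalised to DMSO and tetra n-octyl ammonium bromide controls.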
# [15] = qHTS assay to identify small molecule agonists of the AP-1 signaling pathway (AID 1159526; calls by dose curve)
# [16] = target: Bile acid receptor (Homo sapiens) (UniProt Q96RI1); experiment: qHTS assay to identify small molecule antagonists of the farnesoid-X-receptor (FXR) signaling pathway (AID 743217; active = well fitted inhibition curve with a large enough effect in the signal ratio in the repeat runs, not every such curve was filed as active; the % refers to the signal ratio; note: potency is the fitted concentration of half-maximal effect)
# Sequence of Bile acid receptor (Homo sapiens) (Q96RI1 whole entry, looked up): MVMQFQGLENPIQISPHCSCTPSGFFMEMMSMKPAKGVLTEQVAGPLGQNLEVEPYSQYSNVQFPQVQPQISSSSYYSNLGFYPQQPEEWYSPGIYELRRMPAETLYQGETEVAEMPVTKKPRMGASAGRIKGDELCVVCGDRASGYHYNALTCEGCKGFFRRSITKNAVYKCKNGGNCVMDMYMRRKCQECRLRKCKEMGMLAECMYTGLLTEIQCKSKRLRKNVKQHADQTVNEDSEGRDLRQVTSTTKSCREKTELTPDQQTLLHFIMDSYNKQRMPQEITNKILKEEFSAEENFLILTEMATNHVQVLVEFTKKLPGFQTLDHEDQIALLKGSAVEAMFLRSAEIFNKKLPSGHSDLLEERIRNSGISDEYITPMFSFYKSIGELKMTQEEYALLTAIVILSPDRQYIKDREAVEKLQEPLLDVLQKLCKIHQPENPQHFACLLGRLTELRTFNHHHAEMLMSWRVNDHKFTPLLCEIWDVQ
# Procedure, shortened: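 FRET fluorescence after 2 h room-temperature LiveBLAzer loading gives the readout. Prior step: FXR-bla HEK 293T cells, seeded and incubated 5 h, received test compounds plus 50 uM final CDCA for 16 h at 37 °C.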
# [17] = target: Bile acid receptor (Homo sapiens) (UniProt Q96RI1); experiment: qHTS assay to identify small molecule agonists of the farnesoid-X-receptor (FXR) signaling pathway (AID 743220; active = well fitted activation curve with a large enough effect in the signal ratio in the repeat runs, not every such curve was filed as active; the % refers to the signal ratio)
# Procedure, shortened: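 FXR-UAS-bla HEK 293T cells carrying a UAS-driven beta-lactamase reporter were plated for 5 h at 37C/5% CO2, then exposed to DMSO-dissolved Tox21 10K compounds for 16 h at 37C. A LiveBLAzer B/G FRET substrate was loaded for 2 h at room temperature before fluorescence reading.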
# [18] = target: Peroxisome proliferator-activated receptor delta (Homo sapiens) (UniProt Q03181); experiment: qHTS assay to identify small molecule antagonists of the peroxisome proliferator-activated receptor delta (PPARd) signaling pathway (AID 743215; active = well fitted inhibition curve with a large enough effect in the signal ratio in the repeat runs, not every such curve was filed as active; the % refers to the signal ratio;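 note: cells stimulated with agonist L165041 at 300 nM final during compound exposure; series mostly up to about 62 µM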)
# Sequence of Peroxisome proliferator-activated receptor delta (Homo sapiens) (Q03181 whole entry, looked up): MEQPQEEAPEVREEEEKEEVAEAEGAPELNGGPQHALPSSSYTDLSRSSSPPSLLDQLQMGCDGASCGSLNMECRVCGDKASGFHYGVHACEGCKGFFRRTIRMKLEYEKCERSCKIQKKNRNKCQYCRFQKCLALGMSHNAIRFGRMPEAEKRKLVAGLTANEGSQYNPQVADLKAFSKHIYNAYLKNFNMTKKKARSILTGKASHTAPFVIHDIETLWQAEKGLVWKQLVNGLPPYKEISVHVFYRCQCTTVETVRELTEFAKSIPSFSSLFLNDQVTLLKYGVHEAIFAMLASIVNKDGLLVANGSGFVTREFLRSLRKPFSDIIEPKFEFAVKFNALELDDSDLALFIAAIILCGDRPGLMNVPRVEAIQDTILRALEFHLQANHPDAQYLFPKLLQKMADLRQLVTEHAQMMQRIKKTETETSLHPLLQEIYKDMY
# Procedure, shortened: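 Fluorescence from cleaved LiveBLAzer B/G FRET substrate (2 h, room temperature) reports PPARd-driven beta-lactamase in HEK293H UAS-bla cells. Cells had been treated 17 h at 37 C with compound plus 300 nM final L165041.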
# [19] = target: Peroxisome proliferator-activated receptor delta (Homo sapiens) (UniProt Q03181); experiment: qHTS assay to identify small molecule agonists of the peroxisome proliferator-activated receptor delta (PPARd) signaling pathway (AID 743212; calls by dose curve)
# Procedure, shortened: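 Tox21 library screened in GeneBLAzer PPARd UAS-bla HEK293H cells. After compound treatment at 37 C, a FRET-based beta-lactamase substrate was applied for 2 h and fluorescence recorded.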
Structure (SMILES),Potency [1],Potency [2],Potency [3],Potency [4],outcome [5],outcome [6],Potency [7],Potency [8],outcome [9],outcome [10],outcome [11],outcome [12],Potency [13],outcome [14],outcome [15],Potency [16],Potency [17],Potency [18],Potency [19]
COc1ccc(C(=O)c2cccc(O)c2)c(OC)c1,inactive,inactive,inactive,inactive,inactive,inactive,inactive,inactive,inactive,inactive,inactive,inactive,inactive,inactive,inactive,–,–,–,–
C/C=C(\C)C(=O)OCCC(C)CCC=C(C)C (stereo unspecified),inactive,inactive,inactive,inactive,inactive,inactive,inactive,inactive,inactive,inactive,inactive,inactive,inactive,inactive,inactive,inactive,inactive,–,–
N#C/C(=C1/SC[C@@H](c2ccc(Cl)cc2Cl)S1)n1ccnc1,inactive,inactive,inactive,inactive,–,–,–,–,inactive,inactive,inactive,inactive,inactive,inactive,inactive,–,–,–,–
CN1CCCN=C1/C=C/c1cccs1,inactive,inactive,inactive,inactive,inactive,inactive,inactive,inactive,inactive,inactive,inactive,inactive,inactive,inactive,inactive,–,–,–,–
CC(C)=CC=O,inactive,inactive,inactive,inactive,inactive,inactive,inactive,inactive,inactive,inactive,inactive,inactive,inactive,inactive,inactive,–,–,inactive,–
Cc1cc(C(=C2C=CC(=Nc3ccc(S(=O)(=O)O)cc3S(=O)(=O)O)C=C2)c2ccc(Nc3ccc(S(=O)(=O)O)cc3)cc2)ccc1N,inactive,inactive,–,inactive,inactive,inactive,inactive,inactive,inactive,inactive,inactive,inactive,inactive,inactive,inactive,–,–,–,–
CCCOc1ccc(S(=O)(=O)N2CCN(CC)CC2)cc1-c1nc2c(CC)n(Cc3ccccn3)nc2c(=O)[nH]1,inactive,inactive,inactive,inactive,inactive,–,inactive,inactive,inactive,inactive,inactive,inactive,inactive,inactive,inactive,inactive,inactive,–,–
Cc1ccnc2ccccc12,inactive,inactive,inactive,inactive,inactive,inactive,inactive,inactive,inactive,inactive,inactive,inactive,inactive,inactive,inactive,–,–,inactive,–
Nc1ccc(S(=O)(=O)O)cc1,inactive,inactive,inactive,inactive,inactive,inactive,inactive,inactive,inactive,inactive,inactive,inactive,inactive,inactive,inactive,inactive,inactive,–,–
O=C(O)c1c(O)c(-c2ccccc2)nc2ccccc12,inactive,inactive,–,inactive,inactive,inactive,inactive,inactive,inactive,inactive,inactive,inactive,inactive,inactive,inactive,16.8 µM (active),inactive,–,–
C=C(C)C(=O)OCCOC(=O)CC(C)=O,inactive,–,inactive,inactive,inactive,–,inactive,–,inactive,inactive,inactive,inactive,inactive,inactive,inactive,inactive,inactive,–,inactive
CCOCCn1c(C2CCN(CCc3ccc(C(C)(C)C(=O)O)cc3)CC2)nc2ccccc21,inactive,–,inactive,inactive,inactive,inactive,inactive,inactive,inactive,inactive,inactive,inactive,inactive,inactive,inactive,inactive,inactive,–,inactive
CCCCCCCCCCCC(=O)[O][Sn]([CH2]CCC)([CH2]CCC)[O]C(=O)CCCCCCCCCCC,inactive,–,–,–,–,–,23.7 µM (active),inactive,inactive,inactive,inactive,inactive,13.3 µM (active),inactive,inactive,–,–,–,inactive
